# Assay results taken from PubChem BioAssay (EPA / NIEHS).
# Results filed as inconclusive are left out. Where a structure was tested more than once in an assay, its records may differ in their call. Activity calls are given as the source filed them. The calls were made as follows: active = hit-call score of the fitted dose curve at least 0.9, where 1 is the maximum; inconclusive = response in the unintended direction; inactive = score below 0.9.
# Target: rat Thyrotropin Releasing Hormone Receptor (TRH), Trhr (gene 25570) (UniProt Q01717)
# Assay: NVS_GPCR_rTRH: NovaScreen (NVS) G Protein-Coupled Receptor Assay for rat Thyrotropin Releasing Hormone Receptor (TRH) (AID 2283329);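 also: hit means lower bound tracer signal versus DMSO baseline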
# Method in brief: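 Rat forebrain membranes; radioligand displacement at TRH receptor by filter-based scintillation counting, read 4 h after dosing. Duplicate single-point screen at 25 uM, actives rerun in concentration series; loss of signal relative to DMSO.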
# Sequence of rat Thyrotropin Releasing Hormone Receptor (TRH), Trhr (gene 25570) (Q01717 whole entry, looked up): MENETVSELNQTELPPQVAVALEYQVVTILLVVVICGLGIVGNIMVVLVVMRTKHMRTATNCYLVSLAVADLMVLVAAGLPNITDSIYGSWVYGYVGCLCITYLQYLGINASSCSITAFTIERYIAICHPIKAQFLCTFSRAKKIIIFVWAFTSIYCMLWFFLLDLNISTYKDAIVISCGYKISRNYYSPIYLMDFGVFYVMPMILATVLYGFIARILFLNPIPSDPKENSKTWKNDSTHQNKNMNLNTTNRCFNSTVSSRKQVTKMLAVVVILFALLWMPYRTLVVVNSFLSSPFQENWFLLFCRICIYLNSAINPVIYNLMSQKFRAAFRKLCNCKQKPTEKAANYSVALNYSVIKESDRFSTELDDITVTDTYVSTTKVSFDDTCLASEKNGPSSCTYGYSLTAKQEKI
row,Structure (SMILES),outcome
1,CN1CSC(=S)N(C)C1,inactive
2,C#CCN1C(=O)COc2cc(F)c(N3C(=O)C4=C(CCCC4)C3=O)cc21,inactive
3,O=[N+]([O-])c1c(Cl)c(Cl)c(Cl)c(Cl)c1Cl,inactive
4,ClC1C(Cl)C(Cl)C(Cl)C(Cl)C1Cl (stereo not drawn),inactive

# Target: rat Peripheral-type Benzodiazepine Receptor (PBR), Tspo (gene 24230) (UniProt P16257)
# Assay: NVS_MP_rPBR: NovaScreen (NVS) Membrane Protein Assay for rat Peripheral-type Benzodiazepine Receptor (PBR) (AID 2283335)
# Method in brief: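 Radioligand displacement, rat kidney membrane prep, 1 h exposure, filter-based scintillation read; DMSO baseline, loss-of-signal scored. Primary screen at 25 uM in duplicate, actives followed up in concentration series.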
# Sequence of rat Peripheral-type Benzodiazepine Receptor (PBR), Tspo (gene 24230) (P16257 whole entry, looked up): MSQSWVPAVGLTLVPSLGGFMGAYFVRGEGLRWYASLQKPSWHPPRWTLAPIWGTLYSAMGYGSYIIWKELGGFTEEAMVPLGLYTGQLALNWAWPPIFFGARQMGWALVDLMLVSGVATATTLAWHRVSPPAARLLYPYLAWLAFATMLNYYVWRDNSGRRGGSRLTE
Structure (SMILES),AC50,outcome
CCCN(CCC)c1c([N+](=O)[O-])cc(C(F)(F)F)cc1[N+](=O)[O-],16.5 µM (active),
CNC(=O)CSP(=S)(OC)OC,,inactive
O=C(O)CCCOc1ccc(Cl)cc1Cl,,inactive
CCOCN(C(=O)CCl)c1c(C)cccc1CC,1.45 µM (active),
COc1nn(CSP(=S)(OC)OC)c(=O)s1,13.1 µM (active),
CC1(C)C(C=C(Cl)Cl)C1C(=O)OC(C#N)c1ccc(F)c(Oc2ccccc2)c1 (stereo not drawn),10.8 µM (active),
CC(C)OC(=O)Nc1cccc(Cl)c1,4.63 µM (active),
CCC(C)(NC(=O)c1cc(Cl)c(C)c(Cl)c1)C(=O)CCl (stereo not drawn),0.0105 µM (active),
O=C1c2ccccc2C(=O)N1SC(Cl)(Cl)Cl,,inactive
O=[N+]([O-])c1c(Cl)c(Cl)c(Cl)c(Cl)c1Cl,,inactive
O=S1OCC2C(CO1)C1(Cl)C(Cl)=C(Cl)C2(Cl)C1(Cl)Cl (stereo not drawn),,inactive
ClC1C(Cl)C(Cl)C(Cl)C(Cl)C1Cl (stereo not drawn),14.1 µM (active),inactive
CCN(CC)C(=O)SCc1ccc(Cl)cc1,13.5 µM (active),
